Screening data (PubChem BioAssay)
M1 PAM – human M1 muscarinic receptor positive allosteric modulators, primary screen, CHO-K1 cells, Fluo-8 calcium fluorescence, 1536-well; Muscarinic acetylcholine receptor M1 (Homo sapiens), P11229; 0.088% of 360,000 active; AID 588819, 2011; activation, % at 3 µM; CHO-K1 hM1, ACh EC20; 0% = ACh EC20, 100% = maximal ACh; in the data active = activation above about 19%, passing the limit was not always enough
Target sequence (P11229 whole entry, looked up): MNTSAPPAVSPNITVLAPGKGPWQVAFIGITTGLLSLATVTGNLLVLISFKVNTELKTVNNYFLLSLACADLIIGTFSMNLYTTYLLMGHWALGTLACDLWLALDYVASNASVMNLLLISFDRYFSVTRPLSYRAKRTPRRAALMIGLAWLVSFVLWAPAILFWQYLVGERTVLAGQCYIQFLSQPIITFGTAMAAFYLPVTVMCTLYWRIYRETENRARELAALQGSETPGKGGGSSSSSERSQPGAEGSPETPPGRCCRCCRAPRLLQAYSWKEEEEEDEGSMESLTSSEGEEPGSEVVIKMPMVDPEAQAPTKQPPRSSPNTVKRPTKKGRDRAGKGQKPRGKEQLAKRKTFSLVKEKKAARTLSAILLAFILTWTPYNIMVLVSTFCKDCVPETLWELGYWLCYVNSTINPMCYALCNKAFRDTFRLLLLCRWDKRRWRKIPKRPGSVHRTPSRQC
CHRM1 antagonist – human M1 muscarinic receptor antagonists, primary screen, CHO-K1 cells, Fluo-8 calcium fluorescence, 1536-well; Muscarinic acetylcholine receptor M1 (Homo sapiens), P11229; CHO-K1 hM1, ACh EC80 antagonist; inhibition, % at 3 µM; 1.3% of 360,000 active; AID 588852, 2011;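 active = percent inhibition above its own plate's cutoff, namely the mean of that plate's compound wells plus 3 SD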;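 note: peak over basal fluorescence ratio during 140 s after agonist addition; 0% = ACh EC80 plus DMSO and 100% = DMSO alone without agonist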
CHO-K1 Ca PAM – nonselective calcium activators in parental CHO-K1 cells, primary screen, counter-screen for M1 PAM project, cell-based, Fluo-8 calcium fluorescence, full deck, 1536-well; ATP EC20; 0% at ATP EC20, 100% at ATP max; activation, % at 3 µM; 0.02% of 360,000 active; AID 602247, 2012;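 active = activation above the run cutoff, the mean activation of all test compounds plus 3 SD, cut at about 40% in these data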;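 note: peak over basal fluorescence ratio in a 140 s read after ATP addition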
M1 ag parental – counter-screen for M1 agonists: effect in parental CHO-K1 cells | Fluo-8 calcium fluorescence; scaled to maximal ATP response, vehicle zero | activation, % at 3 µM | 0.48% of 360,000 active | AID 602248, 2012; in the data active = activation above about 15%;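 note: untransfected CHO-K1 host cells lacking M1 receptor as counterscreen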
CHO-K1 Ca antag – M1 antagonist counterscreen hit in parental CHO-K1 cells; inhibition, % at 3 µM; 0.6% of 360,000 active; ATP-induced calcium, Fluo-8 fluorescence;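 active = inhibition above a per-plate cutoff, the plate's mean sample inhibition plus 3 SD, cut at about 24% in these data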;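 note: 0% = DMSO plus EC80 ATP and 100% = DMSO alone without ATP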
M1 ag – human M1 muscarinic receptor agonists, primary screen, Fluo-8 calcium fluorescence, CHO-K1 cells, HTS | CHO-K1 hM1, agonist mode; 0% DMSO, 100% acetylcholine EC100 | AID 588814, 2011 | 0.33% of 360,000 active | activation, % at 3 µM;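 active = activation above the run's mean compound activation plus 3 SD, cut at about 16% in these data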;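 note: peak over basal fluorescence ratio within a 140 s kinetic read after compound addition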
Numbers without * were called inactive. In the library only some 2.3% were active in any assay of this set; here they are far more common.

SMILES	M1 PAM	CHRM1 antagonist	CHO-K1 Ca PAM	M1 ag parental	CHO-K1 Ca antag	M1 ag
Brc1ccc2[nH]cc(C=NN3CCCCCC3)c2c1	-9	3	-16	1	5	-7
C[N+]1(C)CCC(OC(=O)C(c2ccccc2)c2ccccc2)CC1	-25	96*	7	0	1	-8
O=c1[nH]c2ccccc2n1C1CCN(CCCC(c2ccc(F)cc2)c2ccc(F)cc2)CC1	-10	7	-13	0	14	21*
COC(=O)C1=C(c2ccccc2)C[C@@H]2CC[C@H]1N2C	-31	60*	18	0	-10	-8
O=[N+]([O-])c1cc(Cl)c(Cl)cc1Cl	-14	22*	3	0	-17	-1
CC(C)(C)c1ccc(CSc2cnn(C(C)(C)C)c(=O)c2Cl)cc1	-6	27	-10	18*	32*	4
Cc1ccc(CN2Cc3ccc(Br)cc3-n3nncc3C2)cc1	-9	8	1	0	8	-11
CSc1ccc(C(=O)C2CCCN(Cc3cccnc3)C2)cc1 (configuration not stated)	-33	34*	11	5	-3	-13
O=C1Nc2ccc(Br)cc2C(c2ccccc2)=NC1O (configuration not stated)	17	-3	-8	0	7	2
CN1CCC(N(C)c2nc(-c3ccc([N+](=O)[O-])cc3)nc3ccccc23)CC1	-4	-3	19	2	-11	-2
Cc1ccc(C(=O)C2CN3CCC2CC3)cc1 (configuration not stated)	-7	28*	16	0	-9	1
Cc1ccc2c(C)c3ccc4ccccc4c3c[n+]2c1	-6	12	16	1	-10	-9
COC(=O)C1=C(c2ccccc2OCc2ccccc2)C[C@@H]2CC[C@H]1N2C(=O)NCc1cccc(C(F)(F)F)c1	4	0	19	1	-18	-5
Clc1ccc(OCC#CCN2CCCC2)cc1	-29	32*	10	1	-9	-15
CC[N+]12CCC(CC1)C(=C(c1ccccc1)c1ccccc1)C2	-25	98*	-8	0	12	-8
CCN1CCN(CC(c2ccccc2)c2ccccc2)CC1	-30	100*	2	1	-3	-9
CCc1ccc(NP(=O)(Oc2ccccc2F)Oc2ccccc2F)cc1	0	3	-12	0	12	-4
OC(c1cccc(Cl)c1)(c1cccc(Cl)c1)C1CN2CCC1CC2 (configuration not stated)	-31	99*	8	6	4	-9
COc1ccc(C(=O)C2CCCN(Cc3ccc(C)s3)C2)c(OC)c1 (configuration not stated)	-8	1	11	1	-9	-7
O=S(=O)(NC1CN2CCC1CC2)c1ccc(Cl)cc1 (configuration not stated)	-19	25*	-11	1	-8	-12
Cc1nc2cc(-c3ccccc3)nn2c(C)c1CCC(=O)N1CCC2(CC1)OCCO2	2	3	-7	0	24*	-1
COc1cc2c(cc1OC)C1[C@H]3C(=CC[C@H]1OC2O)CCN3C (some centres not stated)	0	3	-5	0	0	-4
COC(=O)C1=C(C(=O)OC)SC2(S1)C(C(=O)OC)=C(C(=O)OC)Sc1c2ssc1=O	3	3	-4	-1	0	5
O=C1NCN(c2ccccc2)C12CCNCC2	7	-11	17	1	-20	-10
